The values that follow come from PubChem BioAssay AID577 (University of Pittsburgh Molecular Library Screening Center, 2007).

Among all 65,000 compounds or so, about 120 (0.18%) were called active. The full list was thinned out, with actives kept by preference. A number with no mark means an inactive call. Rule as the data show it: active = z-score below about -3; inactive = the rest.

For the experiment, the target named is Genome polyprotein (West Nile virus) (UniProt P06935). Put plainly: inhibitors of WNV NS2B-NS3 protease, primary screen, biochemical, fluorogenic substrate (AID 577). The note with it: fluorogenic substrate Ex360/Em465, active compounds read low.
Chain of Genome polyprotein (West Nile virus) (P06935 1371-1501 limits assumed): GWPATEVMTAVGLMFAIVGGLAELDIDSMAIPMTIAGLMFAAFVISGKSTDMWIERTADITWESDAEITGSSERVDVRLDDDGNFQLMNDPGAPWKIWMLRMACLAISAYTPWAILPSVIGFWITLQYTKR
Chain of Genome polyprotein (West Nile virus) (P06935 1502-1679 limits assumed): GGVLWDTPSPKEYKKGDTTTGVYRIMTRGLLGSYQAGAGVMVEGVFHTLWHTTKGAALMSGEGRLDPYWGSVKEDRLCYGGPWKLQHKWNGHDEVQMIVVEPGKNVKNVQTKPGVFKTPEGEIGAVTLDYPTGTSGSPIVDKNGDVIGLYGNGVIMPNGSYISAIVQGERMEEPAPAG
Regarding `CCOC(=O)C1=C(CNC2CCCCC2)NC(=O)NC1c1cc(C)ccc1C` (stereo not drawn), the z-score is -0.35.

With `CCOc1ccccc1Nc1nnc(SCC(=O)Nc2cc(C)on2)s1`, the z-score was -1.46.

`CCc1nc2oc3ccccc3c(=O)c2c(=O)n1Cc1ccc(OC)cc1`: the z-score was -0.51.

Consider `O=C(c1ccco1)N(Cc1nc2ccccc2c(=O)[nH]1)C1CCCC1`, for which the z-score is -1.19.

With `CCn1cc(C(=O)NC2CCCCCC2)c(=O)c2cc(S(=O)(=O)N3CCCCC3)ccc21`, the z-score was -1.17.

With `CCCCc1nc2ccccc2c(NC(=O)CN2CCN(C)CC2)c1CCC`, the z-score was -1.27.

For `Cc1cc(=O)n2c3c(cccc13)CCC2`, the z-score was -0.73.

Take `CC1CCN(c2nc3c(c(=O)[nH]c(=O)n3C)n2CCCc2ccccc2)CC1`: the z-score was -0.61.

As for `CCn1cc(C(=O)N2CCN(C3CCCCC3)CC2)c2cc(OC)c(OC)cc2c1=O`, the z-score was 0.44.

Turning to `Cc1ccc(C(C(=O)NC2CCCC2)N(Cc2ccco2)C(=O)CCC(=O)Nc2ccccn2)cc1` (stereo not drawn), the z-score was 0.98.

Consider `COc1ccc(-n2c(SCC(=O)Nc3ccc4c(c3)OCO4)nnc2C(C)N2CCCCC2)cc1` (stereo not drawn), for which the z-score is -0.67.

With `CC(C)OCCCNC(=O)C1CC(=O)N(C2CCCCCCC2)C1` (stereo not drawn), the z-score is -1.25.

In the case of `Cc1c(C(=O)Nc2ccccc2Cl)oc2ccc(S(=O)(=O)N3CCC4(CC3)OCCO4)cc12`, the z-score was -1.64.

On to `CCn1cc(C(=O)NCc2ccc(OC)cc2OC)c(=O)c2ccc(C)nc21`, for which the z-score is 0.31.

With `O=C(O)C1OC(C(=O)O)C2C1C(F)(F)C2(F)F` (stereo not drawn), the z-score is 1.24.

`CCN(CC(=O)NC(C)C)C(=O)CCNC(=O)c1ccc(Cl)cc1`: the z-score was -3.81 (active).

Turning to `COc1ccc(/C(O)=C2/C(=O)C(=O)N(c3nc(C)c(C)s3)C2c2ccco2)cc1` (stereo not drawn), the z-score was -0.46.

As for `CCOC(=O)N1CCN(C(=O)CN(C2CCCCC2)S(C)(=O)=O)CC1`, the z-score is -1.44.

For `COc1ccc(C(=O)c2oc3ccc(Br)cc3c2NC(C)=O)cc1`, the z-score is -3 (active).

Consider `CCOc1ccccc1NC(=O)c1cc(S(=O)(=O)N2CCC3(CC2)OCCO3)ccc1F`, for which the z-score was -0.89.

Take `Cc1ccc(NC(=O)C2CC(c3ccc(F)cc3)=NO2)cc1` (stereo not drawn): the z-score was -0.46.

With `CC1Cc2ccccc2N1C(=O)CSc1nnc(-c2ccc(S(=O)(=O)N3CCCCC3)cc2)o1` (stereo not drawn), the z-score was 0.94.

For `CC(=NCc1ccco1)C1=C(O)c2ccccc2C1=O`, the z-score is 0.81.

Turning to `CCOC(=O)C1CCCN(C(=O)c2ccc(CS(=O)(=O)c3ccc(Br)cc3)o2)C1` (stereo not drawn), the z-score is -0.97.

As to `O=C(COc1ncnc2ccccc12)NC(=O)NCc1ccccc1`, the z-score was 0.88.

Turning to `Nc1cc(OC(=O)c2ccccc2Br)nn1S(=O)(=O)c1ccccc1`, the z-score is -6.2 (active).

As to `CN1CCN(C(=O)c2ccc(NS(=O)(=O)c3ccccc3)cc2)CC1`, the z-score was 0.73.

Take `O=C(O)Cc1ccc(NC(=O)C2CCCCC2C(=O)O)cc1` (stereo not drawn): the z-score was 0.69.

As to `O=C(Cn1cnc2c(nnn2-c2ccccc2)c1=O)N1CCC(Cc2ccccc2)CC1`, the z-score is 2.2.

`CCCOc1ccc2c3c(c(=O)oc2c1OCCC)CCC3`: the z-score was -0.02.

Turning to `COc1ccc2oc(C)c(NC(C)=O)c2c1`, the z-score was -0.59.

As to `O=C(c1cccc(S(=O)(=O)N2CCOCC2)c1)N1CCOCC1`, the z-score is -0.56.

With `Cc1cc(NC(=O)CCC(=O)N(c2cccc(F)c2)C(C(=O)NC2CCCC2)c2ccncc2)no1` (stereo not drawn), the z-score is 1.41.

On to `COc1ccc(C)c2sc(=NC(=O)c3ccc(C#N)cc3)n(C)c12`, for which the z-score is 0.36.

As for `Cc1ccc(-n2c(Cc3cccs3)nnc2SCC(=O)OC(C)C)cc1`, the z-score is -0.91.

In the case of `O=C(NCc1ccco1)c1ccc(CS(=O)(=O)Cc2ccc(F)cc2)o1`, the z-score was -0.19.

Regarding `Cc1ccc(OCC(=O)Nc2ccc(-c3nnc(-c4ccco4)o3)cc2)cc1`, the z-score is -3.16 (active).

Turning to `COCCCN(C(=O)Cn1ncc2c(=O)oc3ccc(C)cc3c21)C(C)c1ccncc1` (stereo not drawn), the z-score is -0.67.

On to `O=C(CCCN1C(=O)CSc2ncccc21)N1CCN(c2cccc(C(F)(F)F)c2)CC1`, for which the z-score was 0.85.

Consider `CCOC(=O)C1CCCN(C(=O)Cn2ncc3c(=O)oc4ccc(C)cc4c32)C1` (stereo not drawn), for which the z-score is -0.8.

`CC(=O)N(Cc1cccs1)C1CCOC(C)(C)C1` (stereo not drawn): the z-score was 0.1.

As to `CC(=O)Oc1ccc2c(C)c(CC(C)O)c(=O)oc2c1` (stereo not drawn), the z-score is 5.37.

As for `CN(C)c1nc(N)nc(CSc2nnnn2-c2cccc3ccccc23)n1`, the z-score is -0.13.

Regarding `Cn1c(NC(=O)c2ccco2)c(-c2ccccc2Cl)c(=O)c2ccccc21`, the z-score was -0.04.

`Fc1ccc(OCc2nn3c(Cn4nnc5ccccc54)nnc3s2)cc1`: the z-score was 1.56.

On to `CCCCn1c(CCCNC(=O)CC)nc2ccccc21`, for which the z-score was 0.2.

With `O=C(Nc1ccccc1N1CCCCC1)c1ccc2nccnc2c1`, the z-score was -0.92.

Turning to `CCOc1ccccc1NC(=O)CCc1ccc(C)o1`, the z-score is -0.55.

Consider `COC(=O)c1ccccc1NC(=O)CSc1ccccn1`, for which the z-score is -0.33.

In the case of `O=C1CC(Cc2ccccc2)C(=O)N1c1ccc(Cl)cn1` (stereo not drawn), the z-score was -1.5.

As for `Cc1ccc(C)c(NC(=O)C2CC(=O)N(C(C)C)C2)c1` (stereo not drawn), the z-score is -0.7.

`COc1cccc(-c2nc(S(=O)(=O)c3ccccc3)c(N3CCOCC3)o2)c1`: the z-score was -0.88.

With `Cn1c(=O)c2c(ncn2CC(=O)N2CCN(c3ccccc3)CC2)n(C)c1=O`, the z-score was 0.25.

Turning to `COc1ccc(CC(NC(C)=O)C(=O)NC2CCN(C(=O)Nc3ccc(C#N)cc3)CC2)cc1OC` (stereo not drawn), the z-score was -0.8.

For the compound `Cc1ccccc1N1CC(c2nc3ccccc3[nH]2)CC1=O` (stereo not drawn), the z-score is 1.22.

On to `COc1ccc2c(Cl)c(-c3nnco3)sc2c1`, for which the z-score was -0.13.

In the case of `COC(=O)C1=C(C)NC2=C(C(=O)c3ccccc32)C1c1ccc(-c2ccc(C(=O)O)cc2)o1` (stereo not drawn), the z-score is 0.76.

Consider `CCOC(=O)C1CCN(C(=O)CC2C(=O)N(Cc3ccccc3)C(C)c3nc4ccccc4n32)CC1` (stereo not drawn), for which the z-score is -0.76.

Take `O=C1CCC(Cc2ccccc2)N1` (stereo not drawn): the z-score is 0.78.

For `CCOC(=O)c1cnc(-n2nc(C)cc2C)nc1-n1nc(C)cc1C`, the z-score is 0.5.

Turning to `CC(C(=O)N1CCOCC1)N1c2cccc3cccc(c23)S1(=O)=O` (stereo not drawn), the z-score was -0.43.

For `Cc1ccc(F)cc1NC(=O)c1cccc(N(C)C)c1`, the z-score was -0.19.

Turning to `COc1ccc(CCNS(=O)(=O)c2ccc(F)cc2)cc1OC`, the z-score is -0.37.

With `O=C(NCc1cn2ccsc2n1)Nc1ccc(Cl)cc1`, the z-score was -0.25.

Consider `CCCCN=C(N)/C(C(=O)OCC)=C(\O)c1ccc(OC)cc1`, for which the z-score was 0.82.

Regarding `Cn1c(=O)[nH]c(=O)c2c1nc(NCCCn1ccnc1)n2Cc1cccc(Br)c1`, the z-score was -0.12.

Consider `c1ccc(-c2noc(-c3cccs3)n2)nc1`, for which the z-score was -0.18.

Regarding `CCCn1c(O)c(CN2CCCC(C)C2)c(C)c(C#N)c1=O` (stereo not drawn), the z-score was -0.51.

Take `CC(=O)N1CCN(C(=O)c2cccc(S(=O)(=O)Nc3ccc(C)cc3)c2)CC1`: the z-score is -4.83 (active).

For the compound `Clc1ccc(C=NC23CN4CN(CN(C4)C2)C3)cc1`, the z-score was 1.48.

Regarding `O=C(CSC1=Nc2ccccc2C2=NC(c3ccccc3)C(=O)N12)NCC1CCCO1` (stereo not drawn), the z-score is -0.94.

Regarding `O=C(Cc1c(F)cccc1Cl)N1CCN(C(=O)c2ccco2)CC1`, the z-score was 0.71.

Regarding `CCOC(=O)N1CCN(C(=O)c2ccc(S(=O)(=O)c3ccc(C)cc3)c(NC(C)=O)c2)CC1`, the z-score was 0.25.

As to `COc1cccc(-c2nn(C)c3sc(C(=O)N4CCN(c5ccccc5)CC4)cc23)c1`, the z-score was -0.13.

Turning to `Cc1ccc(CNC(=O)CCCNC(=O)c2ccc(Cl)cc2)n1C`, the z-score was 0.2.

For the compound `CCOC(=O)Cn1c(CN(Cc2ccccc2)Cc2ccccc2)nc2c1c(=O)[nH]c(=O)n2C`, the z-score is 1.45.

On to `O=S(=O)(NCc1ccccn1)c1ccc(F)cc1`, for which the z-score is -0.56.

For the compound `CCn1c(SCCC(C)C)nnc1-c1c[nH]c2ccccc12`, the z-score is -0.65.

For `O=C(O)C1C2C=CC(C2)C1C(=O)N1CCN(CCO)CC1` (stereo not drawn), the z-score was 0.43.

Take `COc1ccc(S(=O)(=O)N2CCN(c3ncnc4c(-c5ccccc5)nsc34)CC2)cc1`: the z-score was -0.64.

`CC(C)CCNC(=O)CN(C(=O)Cn1nnc(-c2ccc(F)cc2)n1)C1CCCC1`: the z-score was -0.44.

With `CCN(CC)C(=O)CSc1nnc(-c2cnccn2)n1-c1ccc(C)cc1`, the z-score was 0.78.

`CCOC(=O)C1CCCN(C(=O)CN(c2ccc(OC)cc2)S(=O)(=O)c2c(C)noc2C)C1` (stereo not drawn): the z-score was -0.04.

As to `Cc1cccc2nc(CNc3ccc(F)cc3)cn12`, the z-score is -0.49.

On to `CC(NC(=O)c1ccc(Cl)cc1)C(=O)N1CCCCC1` (stereo not drawn), for which the z-score was -0.48.

For `CC(C)n1c(C(O)c2ccccc2)nc2ccccc21` (stereo not drawn), the z-score was -1.05.

In the case of `Cn1c(=O)[nH]c(=O)c2c1nc(N1CCN(CCO)CC1)n2CCSc1nc2ccccc2s1`, the z-score was 0.89.

As for `Cn1c(=NC(=O)c2cnccn2)sc2ccccc21`, the z-score was -1.53.

Regarding `Brc1cnc(N2CCCC2)nc1N1CCCCC1`, the z-score was -0.6.

Regarding `Cc1noc(C)c1COC(=O)Cn1c(C)nc2ccccc21`, the z-score is -1.33.

With `Cc1cc(C)c(C)c(S(=O)(=O)Nc2ccc(O)cc2)c1C`, the z-score is -1.62.

Consider `O=C(CNC(=O)c1ccc(Cl)cc1Cl)NCC(=O)Nc1ccccc1N1CCOCC1`, for which the z-score is -1.5.

Regarding `COc1ccccc1CNC(=O)CCn1c(=O)sc2ccccc21`, the z-score was 0.34.

On to `O=C(COc1ccc(Cl)cc1)Nc1ccccc1CO`, for which the z-score is 1.62.

Consider `COc1cc2c(cc1NC(=O)CN1CCN(S(=O)(=O)c3ccc(F)cc3)CC1)oc1ccccc12`, for which the z-score is -0.05.

On to `C=C(C)COc1ccc(-c2n[nH]c(C)c2-c2ccccc2OC)c(O)c1`, for which the z-score was 0.16.

On to `CS(=O)(=O)c1ccc2nc(NC(=O)C3CCCCC3)sc2c1`, for which the z-score was -0.5.

For the compound `Cc1cc2nc(-c3ccc(NC(=O)c4cccnc4)cc3)oc2cc1C`, the z-score was -0.13.
